# Reference: PubChem BioAssay
# Inconclusive results are not listed. For part of these data: Entries with a potency or affinity are not part of this list. Calls of active or inactive are those of the source. Unless noted, no rule for the calls is given here.
# Experiments:
# [1] = target: ATP-dependent translocase ABCB1 (Homo sapiens) (UniProt P08183); test: MDR1 (ABCB1) efflux transporter inhibition, cell-based (AID 377; in the data active = fluorescence slope change above about 50%); settings: MDR1-expressing cells, fluorescent substrate accumulation slope; stronger effect = higher value; concentration not given here
# ATP-dependent translocase ABCB1 (Homo sapiens), sequence (P08183 whole entry, looked up): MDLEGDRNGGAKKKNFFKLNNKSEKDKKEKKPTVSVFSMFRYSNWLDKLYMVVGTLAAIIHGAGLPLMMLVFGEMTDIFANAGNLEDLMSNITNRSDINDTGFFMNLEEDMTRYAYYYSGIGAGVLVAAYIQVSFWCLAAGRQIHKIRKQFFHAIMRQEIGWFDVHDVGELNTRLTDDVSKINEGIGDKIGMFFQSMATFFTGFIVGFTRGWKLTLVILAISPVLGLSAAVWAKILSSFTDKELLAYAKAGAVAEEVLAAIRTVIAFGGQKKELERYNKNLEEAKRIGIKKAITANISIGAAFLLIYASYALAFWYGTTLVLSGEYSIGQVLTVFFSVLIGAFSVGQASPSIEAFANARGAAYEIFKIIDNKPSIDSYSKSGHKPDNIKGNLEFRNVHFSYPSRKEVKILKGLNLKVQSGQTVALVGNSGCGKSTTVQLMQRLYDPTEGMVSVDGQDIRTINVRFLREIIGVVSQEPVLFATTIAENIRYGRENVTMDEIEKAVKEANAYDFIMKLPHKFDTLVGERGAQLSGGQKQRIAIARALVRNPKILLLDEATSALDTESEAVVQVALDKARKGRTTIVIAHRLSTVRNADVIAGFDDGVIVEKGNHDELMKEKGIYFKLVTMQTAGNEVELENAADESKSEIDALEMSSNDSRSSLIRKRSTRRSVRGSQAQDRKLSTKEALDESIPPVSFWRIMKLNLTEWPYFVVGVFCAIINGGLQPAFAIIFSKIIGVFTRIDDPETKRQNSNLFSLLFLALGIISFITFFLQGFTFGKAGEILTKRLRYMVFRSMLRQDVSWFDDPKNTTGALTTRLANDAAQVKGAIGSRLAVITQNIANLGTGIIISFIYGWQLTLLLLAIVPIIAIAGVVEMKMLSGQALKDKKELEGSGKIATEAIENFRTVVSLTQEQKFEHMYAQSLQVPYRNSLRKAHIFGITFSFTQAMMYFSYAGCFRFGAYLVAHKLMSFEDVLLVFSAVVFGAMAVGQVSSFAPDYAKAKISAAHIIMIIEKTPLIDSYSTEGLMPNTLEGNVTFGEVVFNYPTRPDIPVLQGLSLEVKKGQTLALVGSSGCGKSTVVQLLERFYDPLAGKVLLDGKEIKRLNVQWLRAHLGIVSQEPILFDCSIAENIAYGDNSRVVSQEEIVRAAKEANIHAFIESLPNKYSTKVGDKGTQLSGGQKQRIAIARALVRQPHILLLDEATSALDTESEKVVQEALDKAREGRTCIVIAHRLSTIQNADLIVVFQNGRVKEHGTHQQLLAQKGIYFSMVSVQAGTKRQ
# [2] = suppressors of polyQ aggregation in yeast, 75Q-TubU reporter (AID 1593); settings: Yeast 75Q polyglutamine aggregation reporter
# [3] = rescue of polyQ-huntingtin neuronal dysfunction in worms, whole organism, C. elegans mechanosensory neurons, N-terminal huntingtin (AID 1599); settings: touch response, stronger effect = higher value
# [4] = inhibitors of mitochondrial cytochrome c release, biochemical, purified mitochondria (AID 1603); settings: stronger effect = lower value;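 also: mouse liver mitochondria challenged with calcium chloride; signal normalized to the plate average as 100%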
# [5] = inhibitors of polyQ protein aggregation (AID 1604); settings: polyglutamine-induced protein aggregation inhibition assay; stronger effect = higher value; tested at 2.5 µM
# [6] = enhancers of glutamate uptake in motor neurons, MN-1 cell line (AID 1612); settings: MN-1 motor neuron cells, stronger effect = higher value;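 also: tested at 1 µM final; 0% = mean of DMSO vehicle wells on each plate; positive means more glutamate uptake than control and negative means less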
# [7] = suppressors of polyglutamine aggregation in yeast, 75Q-TubH (AID 1616); settings: S. cerevisiae 75Q-TubH polyglutamine aggregation suppression; stronger effect = higher value
# [8] = hESC survival regulators, cell-based (AID 493140); settings: human embryonic stem cell survival screen; stronger effect = higher value;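 also: cells exposed to compounds for four days before counting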
# [9] = growth inhibition of DIPG glioma cells, dose response, cell-based, SU-DIPG-XVII, MIPE5.0, CellTiter-Glo, qHTS (AID 1347060; cut-off not given, nearly all actives have AC50 up to about 26 µM;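 as to AC50: cells exposed to compound for 48 hours before viability readout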); settings: SU-DIPG-XVII viability, CellTiter-Glo ATP luminescence
# [10] = growth inhibition of DIPG glioma cells, dose response, cell-based, SU-DIPG-IV, MIPE4.0, CellTiter-Glo, qHTS (AID 1347063; cut-off not given, nearly all actives have AC50 up to about 30 µM;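 also: compound exposure lasted 48 hours before the viability readout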); settings: SU-DIPG-IV viability, CellTiter-Glo ATP luminescence
# [11] = SU-DIPG-VI glioma cell viability, MIPE4.0 library, CellTiter-Glo luminescence, qHTS (AID 1347066; cut-off not given, nearly all actives have AC50 up to about 30 µM;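 also: cells exposed to compound for 48 hours before readout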); settings: CellTiter-Glo ATP luminescence
# [12] = SU-DIPG-XXV glioma cell viability, MIPE5.0 library, qHTS (AID 1347068; cut-off not given, nearly all actives have IC50 up to about 30 µM;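 as to IC50: cells exposed to compound for 48 hours before viability readout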)
# [13] = system: Hepatitis C virus NS3 helicase; test: HCV NS3 helicase inhibitors, primary screen, biochemical, fluorescence polarization, LOPAC1280 library (AID 687035; in the data active = inhibition above about 37%); settings: Purified HCV NS3 helicase, Cy5-dT15 ssDNA binding fluorescence polarization; stronger effect = higher value; concentration not given here
# [14] = system: Aerobactin synthetase IucA (Klebsiella pneumoniae); test: IucA aerobactin synthetase inhibitors, biochemical, Tocris library, absorbance (AID 1345561); settings: purified IucA enzyme assay, absorbance (OD) read-out; stronger effect = lower value;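 tested at 8 µM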;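 also: 100% = enzyme without compound and 0% = no enzyme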
# [15] = system: Aerobactin synthetase IucA (Klebsiella pneumoniae, hypervirulent); test: IucA enzyme inhibition, biochemical, LOPAC library, absorbance readout (AID 1346212); settings: IucA enzyme assay, absorbance (OD) readout; stronger effect = lower value;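 tested at 8 µM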;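 also: 100% = no compound wells and 0% = no enzyme wells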
# [16] = phospholipid biosynthesis inhibitors in animal cells, primary screen, cell-based, LOPAC library, screen 4 (AID 1347384); settings: phospholipid biosynthesis inhibition screen, at 10 µM
# [17] = growth inhibition of DIPG glioma cells, dose response, cell-based, SU-DIPG-XIII, MIPE4.0, CellTiter-Glo, qHTS (AID 1347061; cut-off not given, nearly all actives have AC50 up to about 37 µM;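 also: cells exposed to compound for 48 hours before readout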); settings: SU-DIPG-XIII viability, CellTiter-Glo ATP luminescence
# [18] = modulation of C. elegans fzo-1 (AID 1259413);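 also: fzo-1 mutant C. elegans worms in liquid wells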; settings: C. elegans fzo-1 modulator screen, mean read-out; stronger effect = higher value
# [19] = reducers of polyQ inclusions in PC12 cells, cell-based, NGF-treated PC12, GFPQ80 (AID 1614); settings: PC12 NGF-treated GFP-polyQ80 inclusion reduction;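 also: lower means fewer inclusions and 0 means no inclusions at all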
smiles,measurement,setting,value
C[C@@H]1C[C@@H]([C@H](O)CC2CC(=O)NC(=O)C2)C(=O)[C@@H](C)C1,fluorescence slope change,[1],14.9% (inactive)
same,score,[2],0.04
same,rescue above control,[3],-0.63
same,cytochrome c release ratio,[4],1.07
same,inhibition of aggregation,[5],91.3%
same,glutamate uptake change,[6],-43.8%
same,aggregation suppression score,[7],0.0281
same,survival,[8],0.417 (inactive)
same,AC50,[9],934 nM (active)
same,AC50,[10],469 nM (active)
same,outcome,[11],inactive
same,IC50,[12],934 nM (active)
O=c1[nH]c2ccccc2n1C1CCN(CCCC(c2ccc(F)cc2)c2ccc(F)cc2)CC1,fluorescence slope change,[1],147% (active)
same,score,[2],1.1
same,rescue above control,[3],6.31
same,cytochrome c release ratio,[4],1.41
same,inhibition of aggregation,[5],38.1%
same,glutamate uptake change,[6],15.9%
same,aggregation suppression score,[7],1.1
same,survival,[8],4.67 (inactive)
same,inhibition,[13],-3% (inactive)
same,remaining activity,[14],106% (inactive)
same,remaining activity,[15],122% (inactive)
same,outcome,[16],inactive
O=c1[nH]c2ccccc2n1CCCN1CCC(n2c(=O)[nH]c3cc(Cl)ccc32)CC1,survival,[8],7.33 (inactive)
same,inhibition,[13],-3% (inactive)
same,remaining activity,[14],103% (inactive)
same,remaining activity,[15],105% (inactive)
same,outcome,[9],inactive
same,outcome,[17],inactive
same,outcome,[11],inactive
same,outcome,[12],inactive
same,outcome,[16],inactive
Clc1ccc(COC(Cn2ccnc2)c2ccc(Cl)cc2Cl)cc1 (stereo not given),fluorescence slope change,[1],66.2% (active)
same,score,[2],0.26
same,cytochrome c release ratio,[4],0.38
same,inhibition of aggregation,[5],43.9%
same,glutamate uptake change,[6],16.9%
same,aggregation suppression score,[7],0.0462
same,survival,[8],50.1 (inactive)
same,mean signal,[18],173 (inactive)
CC(Cc1ccc(O)cc1)NCC(O)c1cc(O)cc(O)c1 (stereo not given),fluorescence slope change,[1],108% (active)
same,score,[2],1.05
same,rescue above control,[3],3.16
same,cytochrome c release ratio,[4],1.18
same,inhibition of aggregation,[5],70.4%
same,glutamate uptake change,[6],0.39%
same,inclusion score,[19],2
same,aggregation suppression score,[7],1.23
same,survival,[8],36.6 (inactive)
same,inhibition,[13],-3% (inactive)
same,remaining activity,[15],91.6% (inactive)
same,outcome,[16],inactive
CC(C)(C)NCC(O)c1ccccc1Cl (stereo not given),score,[2],1.29
same,rescue above control,[3],-6.12
same,cytochrome c release ratio,[4],0.96
same,inhibition of aggregation,[5],72.5%
same,glutamate uptake change,[6],2.34%
same,inclusion score,[19],2
same,aggregation suppression score,[7],1.28
same,inhibition,[13],-4% (inactive)
same,remaining activity,[15],113% (inactive)
same,outcome,[16],inactive
CN(C)[C@@H]1C(=O)C(C(N)=O)=C(O)[C@@]2(O)C(=O)C3=C(O)c4c(O)cccc4[C@@](C)(O)[C@H]3[C@H](O)[C@@H]12,fluorescence slope change,[1],60.8% (active)
same,score,[2],0.9
same,rescue above control,[3],-1.64
same,cytochrome c release ratio,[4],0.99
same,inhibition of aggregation,[5],39.4%
same,glutamate uptake change,[6],-6.56%
same,inclusion score,[19],1
same,aggregation suppression score,[7],0.502
same,survival,[8],14.3 (inactive)
same,mean signal,[18],260 (inactive)
same,outcome,[9],inactive
same,outcome,[17],inactive
same,outcome,[10],inactive
same,outcome,[11],inactive
same,outcome,[12],inactive
CN(C)[C@@H]1C(=O)C(C(N)=O)=C(O)[C@@]2(O)C(=O)C3=C(O)c4c(O)cccc4[C@@](C)(O)[C@H]3C[C@@H]12,fluorescence slope change,[1],76.3% (active)
same,score,[2],0.85
same,rescue above control,[3],-1.89
same,cytochrome c release ratio,[4],2.45
same,inhibition of aggregation,[5],47.2%
same,glutamate uptake change,[6],10.7%
same,inclusion score,[19],0
same,aggregation suppression score,[7],0.769
same,survival,[8],22.6 (inactive)
same,mean signal,[18],244 (inactive)
same,outcome,[9],inactive
same,outcome,[17],inactive
same,outcome,[10],inactive
same,outcome,[11],inactive
same,outcome,[12],inactive
COC(=O)C1=CCCN(C)C1,score,[2],1.73
same,rescue above control,[3],4.32
same,cytochrome c release ratio,[4],0.68
same,inhibition of aggregation,[5],81.4%
same,glutamate uptake change,[6],13.8%
same,inclusion score,[19],2
same,aggregation suppression score,[7],1.35
same,survival,[8],7.67 (inactive)
same,inhibition,[13],0% (inactive)
same,remaining activity,[15],111% (inactive)
same,outcome,[10],inactive
same,outcome,[11],inactive
same,outcome,[16],inactive
CN1C(=O)CCS(=O)(=O)C1c1ccc(Cl)cc1 (stereo not given),fluorescence slope change,[1],29.1% (inactive)
same,score,[2],0.89
same,rescue above control,[3],10
same,cytochrome c release ratio,[4],0.72
same,inhibition of aggregation,[5],72.7%
same,glutamate uptake change,[6],3.58%
same,inclusion score,[19],2
same,aggregation suppression score,[7],1.17
same,survival,[8],8 (inactive)
same,inhibition,[13],0% (inactive)
same,remaining activity,[14],97.1% (inactive)
same,remaining activity,[15],93.8% (inactive)
same,outcome,[9],inactive
same,outcome,[17],inactive
same,outcome,[10],inactive
same,outcome,[11],inactive
same,outcome,[12],inactive
same,outcome,[16],inactive
CCC1(C2=NCCN2)Cc2ccccc2O1 (stereo not given),inhibition,[13],-1% (inactive)
same,remaining activity,[14],98.6% (inactive)
same,remaining activity,[15],82.2% (inactive)
same,outcome,[16],inactive
NCC(O)c1ccc(O)cc1 (stereo not given),score,[2],1.11
same,rescue above control,[3],-6.97
same,cytochrome c release ratio,[4],0.99
same,inhibition of aggregation,[5],55.6%
same,glutamate uptake change,[6],-13.3%
same,inclusion score,[19],2
same,aggregation suppression score,[7],0.97
same,survival,[8],5.08 (inactive)
same,inhibition,[13],-4% (inactive)
same,remaining activity,[14],96.2% (inactive)
same,outcome,[16],inactive
c1ccc2nc(N3CCNCC3)ccc2c1,fluorescence slope change,[1],25.1% (inactive)
same,score,[2],1.22
same,rescue above control,[3],-5.3
same,cytochrome c release ratio,[4],0.9
same,inhibition of aggregation,[5],63.9%
same,glutamate uptake change,[6],-14.6%
same,inclusion score,[19],2
same,aggregation suppression score,[7],1.33
same,survival,[8],8.75 (inactive)
same,remaining activity,[14],102% (inactive)
same,remaining activity,[15],114% (inactive)
